# Assay results published in the supplement of paper PMC12067093, “Discovery and optimisation of a covalent ligand for TRIM25 and its application to targeted protein ubiquitination” (Chemical Science, 2025).
# Of roughly 21,000 targets only a part is listed; those with the largest changes were picked by preference.
# Compound: Cc1cc(ccc1-c1ccccc1)C(=O)N1CCCN(CC1)C(=O)CCl [compound 10]
# Experiment: probe-labelled cysteine peptide fold change vs DMSO (competition) (log2 fold change); higher = less target engagement (more negative = stronger competition)
# Details: 50 µM; THP-1; incubation time: 4 h
# 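Also: competitive profiling in live THP-1 cells: cysteine peptides tagged with an iodoacetamide desthiobiotin (IA-DTB) probe, intensity after compound treatment relative to DMSO-treated cells.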
# UniProt Q7Z3D6, sequence (Q7Z3D6 whole entry, looked up): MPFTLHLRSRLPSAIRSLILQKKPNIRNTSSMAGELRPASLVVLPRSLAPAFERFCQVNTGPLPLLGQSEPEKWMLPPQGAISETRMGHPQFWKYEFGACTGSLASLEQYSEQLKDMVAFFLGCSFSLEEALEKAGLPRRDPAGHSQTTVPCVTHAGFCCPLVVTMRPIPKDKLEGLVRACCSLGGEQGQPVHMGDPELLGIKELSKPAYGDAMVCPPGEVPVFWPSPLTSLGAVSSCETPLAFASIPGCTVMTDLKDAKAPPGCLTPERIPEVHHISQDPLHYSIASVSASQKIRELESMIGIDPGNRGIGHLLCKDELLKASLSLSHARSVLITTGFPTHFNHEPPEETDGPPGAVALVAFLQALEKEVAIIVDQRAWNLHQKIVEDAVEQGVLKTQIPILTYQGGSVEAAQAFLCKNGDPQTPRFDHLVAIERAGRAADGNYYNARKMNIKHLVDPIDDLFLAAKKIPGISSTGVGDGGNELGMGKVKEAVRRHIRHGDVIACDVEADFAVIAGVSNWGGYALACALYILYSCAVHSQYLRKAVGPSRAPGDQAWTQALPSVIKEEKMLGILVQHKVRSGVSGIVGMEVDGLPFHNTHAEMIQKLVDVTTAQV
# UniProt O60716, sequence (O60716 whole entry, looked up): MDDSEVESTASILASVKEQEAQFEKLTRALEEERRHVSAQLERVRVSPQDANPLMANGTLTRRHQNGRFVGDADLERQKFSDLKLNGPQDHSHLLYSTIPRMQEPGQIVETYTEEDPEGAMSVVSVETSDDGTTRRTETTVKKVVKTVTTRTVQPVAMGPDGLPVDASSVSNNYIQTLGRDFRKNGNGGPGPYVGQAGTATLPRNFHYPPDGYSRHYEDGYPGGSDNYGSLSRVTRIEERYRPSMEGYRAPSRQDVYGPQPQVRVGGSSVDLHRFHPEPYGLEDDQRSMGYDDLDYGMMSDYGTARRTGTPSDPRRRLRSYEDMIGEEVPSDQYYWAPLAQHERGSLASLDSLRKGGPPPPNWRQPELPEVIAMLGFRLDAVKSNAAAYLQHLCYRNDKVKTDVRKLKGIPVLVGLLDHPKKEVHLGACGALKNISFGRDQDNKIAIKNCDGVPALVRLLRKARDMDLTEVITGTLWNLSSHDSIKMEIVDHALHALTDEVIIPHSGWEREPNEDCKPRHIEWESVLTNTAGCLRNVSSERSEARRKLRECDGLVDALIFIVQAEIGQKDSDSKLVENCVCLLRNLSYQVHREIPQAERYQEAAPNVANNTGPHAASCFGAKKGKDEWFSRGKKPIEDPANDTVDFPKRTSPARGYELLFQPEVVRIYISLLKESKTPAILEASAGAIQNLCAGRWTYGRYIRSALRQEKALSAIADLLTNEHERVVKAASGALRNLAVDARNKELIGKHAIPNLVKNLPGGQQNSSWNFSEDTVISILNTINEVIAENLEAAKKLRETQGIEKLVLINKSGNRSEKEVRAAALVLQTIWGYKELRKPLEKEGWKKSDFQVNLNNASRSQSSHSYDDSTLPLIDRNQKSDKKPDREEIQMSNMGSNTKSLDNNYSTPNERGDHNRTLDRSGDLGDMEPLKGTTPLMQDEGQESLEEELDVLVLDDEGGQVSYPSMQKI
# UniProt A2RUS2, sequence (A2RUS2 whole entry, looked up): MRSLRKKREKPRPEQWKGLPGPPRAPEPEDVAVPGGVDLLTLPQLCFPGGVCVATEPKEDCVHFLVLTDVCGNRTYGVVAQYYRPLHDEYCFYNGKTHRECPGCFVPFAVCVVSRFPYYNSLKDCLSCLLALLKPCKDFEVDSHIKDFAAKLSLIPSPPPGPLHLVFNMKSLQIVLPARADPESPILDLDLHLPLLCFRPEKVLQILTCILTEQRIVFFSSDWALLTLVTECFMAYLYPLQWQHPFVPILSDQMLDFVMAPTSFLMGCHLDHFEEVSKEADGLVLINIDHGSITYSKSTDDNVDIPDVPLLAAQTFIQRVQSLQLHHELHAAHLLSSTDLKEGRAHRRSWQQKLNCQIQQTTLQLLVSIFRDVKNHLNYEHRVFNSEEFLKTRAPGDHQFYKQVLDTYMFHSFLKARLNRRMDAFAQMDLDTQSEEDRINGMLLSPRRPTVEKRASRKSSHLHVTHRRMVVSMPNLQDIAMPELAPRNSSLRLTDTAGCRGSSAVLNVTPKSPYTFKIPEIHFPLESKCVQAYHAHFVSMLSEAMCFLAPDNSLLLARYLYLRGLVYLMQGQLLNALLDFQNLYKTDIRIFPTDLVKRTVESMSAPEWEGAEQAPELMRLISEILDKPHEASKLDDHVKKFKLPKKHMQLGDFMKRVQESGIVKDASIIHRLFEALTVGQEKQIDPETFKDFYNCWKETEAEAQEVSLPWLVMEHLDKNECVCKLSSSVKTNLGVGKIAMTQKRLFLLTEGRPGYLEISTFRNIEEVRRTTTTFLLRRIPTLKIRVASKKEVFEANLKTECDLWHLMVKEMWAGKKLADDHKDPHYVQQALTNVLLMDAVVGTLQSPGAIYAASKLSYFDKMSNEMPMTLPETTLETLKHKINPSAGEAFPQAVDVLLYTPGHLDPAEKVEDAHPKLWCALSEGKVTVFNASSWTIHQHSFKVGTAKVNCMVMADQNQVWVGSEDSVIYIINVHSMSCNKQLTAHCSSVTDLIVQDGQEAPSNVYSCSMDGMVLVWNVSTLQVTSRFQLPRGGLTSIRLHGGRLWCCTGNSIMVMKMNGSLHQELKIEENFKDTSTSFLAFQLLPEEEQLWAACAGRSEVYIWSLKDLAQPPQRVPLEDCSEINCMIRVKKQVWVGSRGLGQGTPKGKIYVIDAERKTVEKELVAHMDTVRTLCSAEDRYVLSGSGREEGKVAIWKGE
# UniProt Q9BRF8, sequence (Q9BRF8 whole entry, looked up): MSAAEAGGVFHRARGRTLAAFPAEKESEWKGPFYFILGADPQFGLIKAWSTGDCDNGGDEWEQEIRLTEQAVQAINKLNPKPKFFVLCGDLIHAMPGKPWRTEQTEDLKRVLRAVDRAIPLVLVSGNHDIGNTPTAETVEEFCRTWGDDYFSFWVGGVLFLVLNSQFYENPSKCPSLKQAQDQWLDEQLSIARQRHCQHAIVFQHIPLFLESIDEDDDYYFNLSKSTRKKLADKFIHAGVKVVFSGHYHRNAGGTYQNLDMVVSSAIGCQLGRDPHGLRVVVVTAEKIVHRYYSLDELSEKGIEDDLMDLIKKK
# UniProt Q6PKH6, sequence (Q6PKH6 whole entry, looked up): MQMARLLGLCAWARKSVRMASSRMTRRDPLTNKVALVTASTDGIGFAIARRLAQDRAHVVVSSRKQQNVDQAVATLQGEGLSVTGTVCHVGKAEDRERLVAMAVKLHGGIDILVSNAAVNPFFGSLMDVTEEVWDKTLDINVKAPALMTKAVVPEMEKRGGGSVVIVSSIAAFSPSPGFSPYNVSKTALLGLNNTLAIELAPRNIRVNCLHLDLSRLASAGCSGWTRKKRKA
# UniProt Q99829, sequence (Q99829 whole entry, looked up): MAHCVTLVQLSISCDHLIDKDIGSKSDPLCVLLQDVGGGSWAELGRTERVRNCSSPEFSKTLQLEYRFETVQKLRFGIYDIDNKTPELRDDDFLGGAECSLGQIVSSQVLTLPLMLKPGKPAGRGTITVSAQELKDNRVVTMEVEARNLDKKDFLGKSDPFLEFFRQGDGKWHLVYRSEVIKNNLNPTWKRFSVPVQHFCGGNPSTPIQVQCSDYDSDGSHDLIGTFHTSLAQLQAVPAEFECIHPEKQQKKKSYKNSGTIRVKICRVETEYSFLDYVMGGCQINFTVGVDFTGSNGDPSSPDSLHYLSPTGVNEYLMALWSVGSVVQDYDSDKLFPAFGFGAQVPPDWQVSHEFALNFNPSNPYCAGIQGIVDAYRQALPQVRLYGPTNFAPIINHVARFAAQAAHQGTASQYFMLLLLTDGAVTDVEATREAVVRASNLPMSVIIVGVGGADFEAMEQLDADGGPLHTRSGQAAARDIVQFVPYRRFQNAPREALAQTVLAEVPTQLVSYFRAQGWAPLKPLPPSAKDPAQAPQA
# UniProt O00571, sequence (O00571 whole entry, looked up): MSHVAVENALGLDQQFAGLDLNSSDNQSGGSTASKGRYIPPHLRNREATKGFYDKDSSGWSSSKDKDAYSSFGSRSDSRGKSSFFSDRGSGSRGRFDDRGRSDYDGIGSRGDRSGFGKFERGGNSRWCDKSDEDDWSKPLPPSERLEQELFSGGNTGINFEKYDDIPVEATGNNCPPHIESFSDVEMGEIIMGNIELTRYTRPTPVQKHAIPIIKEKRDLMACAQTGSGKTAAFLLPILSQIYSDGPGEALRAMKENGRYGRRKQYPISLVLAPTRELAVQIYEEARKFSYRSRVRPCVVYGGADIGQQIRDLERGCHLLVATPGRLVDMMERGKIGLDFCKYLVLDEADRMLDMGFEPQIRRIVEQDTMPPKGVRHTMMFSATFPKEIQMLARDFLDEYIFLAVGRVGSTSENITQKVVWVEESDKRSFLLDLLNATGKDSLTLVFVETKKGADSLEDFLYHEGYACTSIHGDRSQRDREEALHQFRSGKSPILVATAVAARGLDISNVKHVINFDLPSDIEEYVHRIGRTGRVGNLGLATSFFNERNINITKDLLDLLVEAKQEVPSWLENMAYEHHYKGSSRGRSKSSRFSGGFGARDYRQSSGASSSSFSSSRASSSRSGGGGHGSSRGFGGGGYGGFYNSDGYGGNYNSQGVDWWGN
# UniProt Q16698, sequence (Q16698 whole entry, looked up): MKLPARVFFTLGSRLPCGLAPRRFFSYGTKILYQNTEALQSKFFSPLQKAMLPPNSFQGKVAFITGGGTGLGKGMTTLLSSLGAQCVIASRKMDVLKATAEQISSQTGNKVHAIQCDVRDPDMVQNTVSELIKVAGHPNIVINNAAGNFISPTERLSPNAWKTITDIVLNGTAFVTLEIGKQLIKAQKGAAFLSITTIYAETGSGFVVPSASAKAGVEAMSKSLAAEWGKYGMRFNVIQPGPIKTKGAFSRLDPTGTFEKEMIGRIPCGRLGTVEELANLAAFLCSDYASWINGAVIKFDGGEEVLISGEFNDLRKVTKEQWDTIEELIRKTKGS
row,Target,probe-labelled cysteine peptide fold change
1,DENND3_A2RUS2_1094_DTSTSFLAFQLLPEEEQLWAACAGR (UniProt A2RUS2),1.16
2,DIP2A_Q14689_6_GCPLEAAPLPAEVR (UniProt Q14689),-2.19
3,COG1_Q8WTW3_318_LCSWFK (UniProt Q8WTW3),-2.3
4,DHRS4L2_Q6PKH6_86_KQQNVDQAVATLQGEGLSVTGTVCHVGK (UniProt Q6PKH6),-0.306
5,DECR1_Q16698_86_GMTTLLSSLGAQCVIASR (UniProt Q16698),0.213
6,CPNE1_Q99829_4+14_AHCVTLVQLSISCDHLIDK (UniProt Q99829),-0.173
7,CTNND1_O60716_618_YQEAAPNVANNTGPHAASCFGAK (UniProt O60716),-0.78
8,DDX3X_O00571_128_WCDKSDEDDWSK (UniProt O00571),-1.35
9,DGLUCY_Q7Z3D6_316_GIGHLLCK (UniProt Q7Z3D6),0.0827
10,DHX57_Q6P158_644_LLYCTTGVLLR<|>DHX29_Q7Z478_678_LLYCTTGVLLR (UniProt Q7Z478+Q6P158),0.172
11,DDX50_Q9BQ39_242_LSVACFYGGTSYQSQINHIR (UniProt Q9BQ39),-0.294
12,CORO7_P57737_790_TECDVREVELMR (UniProt P57737),-0.995
13,CPPED1_Q9BRF8_88_FFVLCGDLIHAMPGKPWR (UniProt Q9BRF8),-0.191
14,CRYL1_Q9Y2S2_125_VILSSSTSCLMPSK (UniProt Q9Y2S2),-0.537
15,DIS3L2_Q8IYB7_196_LSVCVSEK (UniProt Q8IYB7),0.0776
